Measurements taken from PubChem BioAssay (EPA / NIEHS).
Values joined by “and” are separate entries in the source; they are usually repeats but may differ in a detail not shown here. Equal entries are not always repeated. Some structures have more than one record in an assay (separate samples or runs), and their calls can disagree. Active and inactive are the calls of the source. Rule for the calls: active = hit-call score of the fitted dose curve at least 0.9, where 1 is the maximum; inactive = score below 0.9.

Assay: BSK_LPS_SRB: Viability Assessment in the BioMAP Diversity Plus: LPS Assay (AID 2283079);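 note: measured one day after compound addition; fitted in both directions against DMSO so loss or gain of signal counts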
Details: primary human HUVEC with PBMC
Protocol: BSK_LPS is a cell-based, multiplexed-readout assay that uses umbilical vein endothelium and peripheral blood mononuclear cells, a human vascular primary cell co-culture, with measurements taken at 24 hours after chemical dosing in a 96-well plate.BSK_LPS_SRB is an assay component measured in the BSK_LPS assay. It measures 0.1% sulforhodamine related to cell death using Sulforhodamine staining technology.Data from the assay component BSK_LPS_SRB was analyzed into 1 assay endpoint. This assay endpoint, BSK_LPS_SRB, was analyzed with bidirectional fitting relative to DMSO as the negative control and baseline of activity. Using a type of viability reporter, gain or loss-of-signal activity can be used to understand changes in the signaling. Furthermore, this assay endpoint can be referred to as a primary readout, because this assay has produced multiple assay endpoints where this one serves a signaling function. To generalize the intended target to other relatable targets, this assay endpoint is annotated to the cell morphology intended target family, where the subfamily is cell conformation.
The levels of cell surface (or secreted, indicated by the prefix "s") biomarker endpoints were measured by ELISA. Overt cytotoxicity to cells in confluent adherent cultures (all systems other than the BT system) was assessed by measuring total protein levels using sulforhodamine B (SRB) staining in parallel cultures at the time of biomarker measurements, indicated as SRB endpoints. For proliferation assays for adherent cell types, individual cell types are cultured at sub-confluence and relative cell numbers quantified by SRB staining at time points optimized for each system (48 h: 3C and CASM3C systems; 72 h: BT and HDF3CGF systems; 96 h: SAg system). SRB was performed by staining cells with 0.1% SRB after fixation with 10% TCA and reading wells at 560 nm.Viability and proliferation of PBMC (T cells) was quantified by Alamar Blue reduction for the SAg and BT systems. For PBMC viability (referred to as PBMC Cytotoxicity within the assay endpoint names), cells were plated (75,000/well in a 96-well plate) and then chemical samples added for 1 h before addition of activators, SEB and TSST-1 (20 ng/mL final concentration each). Cells were incubated for 90 h. Then, Alamar Blue (20 uL/well) (Invitrogen, Cat DAL1100) was added for 6 h, and the plates were read with a fluorescence microplate reader at 546/580 nm (excitation/emission). For PBMC proliferation, cells were plated and activated as above but incubated for only 16 h prior to addition of Alamar Blue. Plates were read after 6 h.
In the case of `C#C[C@]1(O)CC[C@H]2[C@@H]3CCc4cc(OC)ccc4[C@H]3CC[C@@]21C`, the outcome is reported as “inactive”.
For `O=C(O)C(F)(F)C(F)(F)C(F)(F)F`, the outcome was “inactive”.
With `NC(=O)C(F)(F)C(F)(F)C(F)(F)C(F)(F)F` the outcome was “inactive”.
In the case of `C=CC/C=C/C/C=C/C/C=C/C`, the outcome is reported as “inactive”.
For `FC(F)(F)C(F)(F)C(F)(F)C(F)(F)C(F)(F)C(F)(F)C(F)(F)I`, the outcome was “inactive”.
For `CCCCCCCOC(=O)c1ccccc1C(=O)OCCCCCCC`, the outcome was “inactive”.
For `C=CC(=O)OCC(F)(F)C(F)(F)C(F)(F)C(F)(F)C(F)(F)C(F)(F)C(F)(F)F`, the outcome was “inactive”.
For `O=C(O)C(F)(F)C(F)(F)C(F)(F)C(F)(F)C(F)(F)C(F)(F)C(F)(F)C(F)(F)C(F)(F)C(F)F`, the AC50 was 46.9 µM (active) and 55 µM (active).
For `O=C(O)C(F)(F)C(F)(F)C(F)(F)C(F)(F)C(F)(F)C(F)(F)C(F)(F)C(F)(F)C(F)(F)C(F)(F)C(F)(F)C(F)(F)C(F)(F)F`, the outcome was “inactive”.
In the case of `O=P(O)(O)OCCC(F)(F)C(F)(F)C(F)(F)C(F)(F)C(F)(F)C(F)(F)F`, the outcome is reported as “inactive”.
With `FC(F)(F)C(F)(F)C(F)(F)N(C(F)(F)C(F)(F)C(F)(F)F)C(F)(F)C(F)(F)C(F)(F)F` the outcome was “inactive”.
With `C=C(C)C(=O)OCC(F)(F)C(F)(F)C(F)(F)C(F)(F)C(F)(F)C(F)(F)C(F)(F)F` the outcome was “inactive”.
For `CC(=O)Nc1ccc(N=Nc2cc(C)ccc2O)cc1`, the outcome was “inactive”.
For `O=S(=O)(OCC(F)F)C(F)(F)F`, the outcome was “inactive”.
For `CCO[Si](CCC(F)(F)C(F)(F)C(F)(F)C(F)(F)C(F)(F)C(F)(F)F)(OCC)OCC`, the outcome was “inactive”.
With `OCCCC(F)(F)C(F)(F)C(F)(F)F` the outcome was “inactive”.
In the case of `OCC(F)(F)C(F)(F)C(F)(F)C(F)(F)C(F)(F)C(F)(F)F`, the outcome is reported as “inactive”.
With `FC1CC(F)(F)C(F)(F)C1(F)F` (stereo not given) the outcome was “inactive”.
With `OCCCC(F)(F)C(F)(F)C(F)(F)C(F)(F)C(F)(F)C(F)(F)C(F)(F)F` the AC50 was 54 µM (active) and 46.2 µM (active).
For `CCc1ccc(C(c2ccc(CC)cc2)C(Cl)Cl)cc1`, the AC50 was 25.1 µM (active).
With `CS(C)(=O)=O` the outcome was “inactive”.
In the case of `C=CC(=O)OCC(F)(F)C(F)(F)C(F)(F)C(F)(F)COC(=O)C=C`, the AC50 is reported as 45.3 µM (active) and 43.4 µM (active).
For `O=C(CC(=O)C(F)(F)C(F)(F)F)C(F)(F)F`, the outcome was “inactive”.
In the case of `FC(F)(F)C(F)(F)C(F)(F)C(F)(F)C(F)(F)C(F)(F)CCS`, the outcome is reported as “inactive”.
In the case of `O=C(O)C(F)(F)C(F)(F)C(F)(F)C(F)(F)F`, the outcome is reported as “inactive”.
With `O=C(O)C(F)(OC(F)(F)C(F)(OC(F)(F)C(F)(F)C(F)(F)F)C(F)(F)F)C(F)(F)F` (stereo not given) the outcome was “inactive”.
For `O=S(=O)(OCCOC(F)(F)F)C(F)(F)F`, the outcome was “inactive”.
In the case of `Cc1ccc(S(=O)(=O)OCC(F)(F)C(F)(F)C(F)(F)C(F)(F)C(F)(F)C(F)F)cc1`, the outcome is reported as “inactive”.
For `CCCCCCCCC(F)(F)C(F)(F)C(F)(F)C(F)(F)C(F)(F)C(F)(F)F`, the outcome was “inactive”.
For `CCCCCCC(C)OC(=O)CCCCC(=O)OC(C)CCCCCC` (stereo not given), the outcome was “inactive”.
For `FC(F)(F)C(F)(F)C(F)(F)C(F)(F)C(F)(F)C(F)(F)C(F)(F)Br`, the outcome was “inactive”.
With `OCC(F)(F)C(F)(F)C(F)(F)C(F)(F)C(F)(F)C(F)F` the outcome was “inactive”.
In the case of `CCCCCCOC(=O)c1ccccc1O`, the AC50 is reported as 43.2 µM (active) and 42.1 µM (active).
In the case of `C=CC(F)(F)C(F)(F)C(F)(F)C(F)(F)C(F)(F)C(F)(F)C(F)(F)C(F)(F)F`, the outcome is reported as “inactive”.
With `O=C(O)C(F)(F)C(F)(F)C(F)(F)C(F)(F)C(F)(F)C(F)(F)C(F)(F)C(F)(F)C(F)(F)C(F)(F)C(F)(F)C(F)(F)F` the outcome was “inactive”.
In the case of `CC(CCl)OP(=O)(OC(C)CCl)OC(C)CCl` (stereo not given), the outcome is reported as “inactive”.
In the case of `CCN(CC)c1ccc2c(C)cc(=O)oc2c1`, the outcome is reported as “inactive”.
In the case of `CCc1c(Br)c(Br)c(Br)c(Br)c1Br`, the outcome is reported as “inactive”.
In the case of `N=C(N)C(F)(F)C(F)(F)C(F)(F)C(F)(F)C(F)(F)C(F)(F)C(F)(F)F`, the outcome is reported as “inactive” and the AC50 is reported as 55.1 µM (active).
